Results taken from the supplement of paper PMC11001985.
Unmarked numbers belong to inactive results.

Each target was assayed with C#CCNC(=O)CCSSCCC(=O)NCCc1ccc(C=O)c(C=O)c1 (assay: lysine labeling ratio R10:1 (500 µM / 50 µM probe), SILAC-ABPP in living cells; higher = lower intrinsic lysine reactivity toward the probe, active = 2 or less). Details: HeLa; probe concentrations 500 vs 50 µM.
Procedure, shortened: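 An alkyne-tagged lysine probe with a disulfide linker labelled living HeLa cells in PBS at room temperature at either 50 µM or 500 µM, using SILAC light and heavy cells in forward and reverse label swaps. Lysates were mixed, clicked to biotin-azide, trypsin-digested, enriched on neutravidin, DTT-released, alkylated and measured by LC-MS/MS on a TIMS-TOF Pro. Each lysine's R is the filtered median high-probe/low-probe MS1 peptide ratio, combined as the median over forward and reverse replicates, with 20 as the upper limit.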

UniProt Q92688, sequence (Q92688 whole entry): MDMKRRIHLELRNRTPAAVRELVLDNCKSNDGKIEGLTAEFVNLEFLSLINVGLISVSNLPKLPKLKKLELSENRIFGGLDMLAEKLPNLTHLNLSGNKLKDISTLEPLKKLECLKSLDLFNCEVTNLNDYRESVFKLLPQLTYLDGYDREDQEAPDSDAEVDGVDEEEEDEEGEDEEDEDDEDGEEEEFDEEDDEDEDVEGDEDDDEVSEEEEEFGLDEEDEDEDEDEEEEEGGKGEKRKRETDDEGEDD
UniProt P35579, sequence (P35579 whole entry): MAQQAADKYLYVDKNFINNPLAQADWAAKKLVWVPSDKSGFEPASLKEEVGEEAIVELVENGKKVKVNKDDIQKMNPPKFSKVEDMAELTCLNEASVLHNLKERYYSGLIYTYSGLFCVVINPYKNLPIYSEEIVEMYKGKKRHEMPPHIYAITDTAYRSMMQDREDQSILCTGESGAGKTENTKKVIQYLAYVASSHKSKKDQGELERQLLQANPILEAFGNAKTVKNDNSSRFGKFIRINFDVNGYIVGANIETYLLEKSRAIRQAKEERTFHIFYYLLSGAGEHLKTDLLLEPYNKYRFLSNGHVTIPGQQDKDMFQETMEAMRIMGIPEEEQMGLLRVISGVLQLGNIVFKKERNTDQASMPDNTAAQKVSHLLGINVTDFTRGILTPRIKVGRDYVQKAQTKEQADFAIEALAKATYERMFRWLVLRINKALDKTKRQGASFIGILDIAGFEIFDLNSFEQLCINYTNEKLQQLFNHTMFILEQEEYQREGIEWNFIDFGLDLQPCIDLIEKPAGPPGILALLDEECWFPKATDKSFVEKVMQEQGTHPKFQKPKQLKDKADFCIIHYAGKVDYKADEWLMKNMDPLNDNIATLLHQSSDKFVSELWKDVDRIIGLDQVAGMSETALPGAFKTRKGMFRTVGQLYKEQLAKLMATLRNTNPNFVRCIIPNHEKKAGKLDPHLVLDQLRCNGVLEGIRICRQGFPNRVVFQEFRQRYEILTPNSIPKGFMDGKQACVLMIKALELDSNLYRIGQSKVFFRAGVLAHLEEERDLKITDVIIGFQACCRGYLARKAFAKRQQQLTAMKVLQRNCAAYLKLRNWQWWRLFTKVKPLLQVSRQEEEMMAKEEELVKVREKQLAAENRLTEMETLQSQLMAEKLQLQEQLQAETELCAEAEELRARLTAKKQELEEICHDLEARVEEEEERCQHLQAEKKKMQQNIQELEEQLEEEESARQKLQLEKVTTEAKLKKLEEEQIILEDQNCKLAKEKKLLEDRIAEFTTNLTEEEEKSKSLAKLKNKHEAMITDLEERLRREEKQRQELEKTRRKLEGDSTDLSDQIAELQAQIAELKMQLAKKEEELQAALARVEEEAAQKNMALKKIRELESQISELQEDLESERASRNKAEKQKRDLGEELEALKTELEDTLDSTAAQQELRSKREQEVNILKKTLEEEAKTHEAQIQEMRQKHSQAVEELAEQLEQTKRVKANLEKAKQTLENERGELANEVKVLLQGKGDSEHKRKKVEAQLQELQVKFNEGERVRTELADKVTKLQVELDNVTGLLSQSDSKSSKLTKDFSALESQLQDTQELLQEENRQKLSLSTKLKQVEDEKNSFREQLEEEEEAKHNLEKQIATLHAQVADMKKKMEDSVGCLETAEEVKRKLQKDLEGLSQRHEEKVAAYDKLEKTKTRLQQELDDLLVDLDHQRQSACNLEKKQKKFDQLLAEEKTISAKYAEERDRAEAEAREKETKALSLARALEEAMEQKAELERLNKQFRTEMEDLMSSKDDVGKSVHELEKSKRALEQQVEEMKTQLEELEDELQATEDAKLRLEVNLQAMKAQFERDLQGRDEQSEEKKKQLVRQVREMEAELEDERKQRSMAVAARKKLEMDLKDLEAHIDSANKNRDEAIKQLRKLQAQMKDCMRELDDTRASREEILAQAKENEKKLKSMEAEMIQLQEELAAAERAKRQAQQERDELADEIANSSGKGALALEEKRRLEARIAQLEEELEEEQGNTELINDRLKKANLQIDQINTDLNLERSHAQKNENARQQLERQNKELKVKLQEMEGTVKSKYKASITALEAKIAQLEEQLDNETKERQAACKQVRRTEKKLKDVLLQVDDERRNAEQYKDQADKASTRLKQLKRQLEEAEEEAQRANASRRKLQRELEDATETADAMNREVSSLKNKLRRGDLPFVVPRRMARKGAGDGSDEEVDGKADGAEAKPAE
UniProt P43121, sequence (P43121 whole entry): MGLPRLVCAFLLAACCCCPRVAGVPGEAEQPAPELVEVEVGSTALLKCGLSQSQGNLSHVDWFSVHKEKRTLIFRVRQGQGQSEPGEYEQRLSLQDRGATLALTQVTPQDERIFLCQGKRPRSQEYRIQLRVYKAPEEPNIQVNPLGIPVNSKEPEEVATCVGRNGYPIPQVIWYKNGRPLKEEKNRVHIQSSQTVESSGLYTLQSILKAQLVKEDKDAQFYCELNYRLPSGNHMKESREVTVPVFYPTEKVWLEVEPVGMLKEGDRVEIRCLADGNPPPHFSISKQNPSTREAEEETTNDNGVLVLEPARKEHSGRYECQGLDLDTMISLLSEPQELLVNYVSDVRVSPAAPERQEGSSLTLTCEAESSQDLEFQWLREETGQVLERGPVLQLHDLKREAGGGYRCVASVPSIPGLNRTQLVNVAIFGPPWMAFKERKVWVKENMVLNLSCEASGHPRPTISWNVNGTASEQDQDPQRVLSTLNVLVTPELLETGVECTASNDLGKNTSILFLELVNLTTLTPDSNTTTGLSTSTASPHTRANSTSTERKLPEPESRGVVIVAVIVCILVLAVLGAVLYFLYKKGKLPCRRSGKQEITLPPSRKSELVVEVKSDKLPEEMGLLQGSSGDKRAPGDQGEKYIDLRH
UniProt P08174, sequence (P08174 whole entry): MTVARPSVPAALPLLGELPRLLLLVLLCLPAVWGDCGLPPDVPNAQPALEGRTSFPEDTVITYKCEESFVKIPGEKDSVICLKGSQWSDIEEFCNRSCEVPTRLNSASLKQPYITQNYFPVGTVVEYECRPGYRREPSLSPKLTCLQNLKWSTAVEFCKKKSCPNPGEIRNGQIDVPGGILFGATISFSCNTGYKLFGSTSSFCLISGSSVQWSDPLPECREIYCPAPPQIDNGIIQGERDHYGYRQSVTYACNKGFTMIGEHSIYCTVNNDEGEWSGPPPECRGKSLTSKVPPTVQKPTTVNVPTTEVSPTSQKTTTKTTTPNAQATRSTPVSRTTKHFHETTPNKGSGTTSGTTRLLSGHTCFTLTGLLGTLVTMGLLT
UniProt P52272, sequence (P52272 whole entry): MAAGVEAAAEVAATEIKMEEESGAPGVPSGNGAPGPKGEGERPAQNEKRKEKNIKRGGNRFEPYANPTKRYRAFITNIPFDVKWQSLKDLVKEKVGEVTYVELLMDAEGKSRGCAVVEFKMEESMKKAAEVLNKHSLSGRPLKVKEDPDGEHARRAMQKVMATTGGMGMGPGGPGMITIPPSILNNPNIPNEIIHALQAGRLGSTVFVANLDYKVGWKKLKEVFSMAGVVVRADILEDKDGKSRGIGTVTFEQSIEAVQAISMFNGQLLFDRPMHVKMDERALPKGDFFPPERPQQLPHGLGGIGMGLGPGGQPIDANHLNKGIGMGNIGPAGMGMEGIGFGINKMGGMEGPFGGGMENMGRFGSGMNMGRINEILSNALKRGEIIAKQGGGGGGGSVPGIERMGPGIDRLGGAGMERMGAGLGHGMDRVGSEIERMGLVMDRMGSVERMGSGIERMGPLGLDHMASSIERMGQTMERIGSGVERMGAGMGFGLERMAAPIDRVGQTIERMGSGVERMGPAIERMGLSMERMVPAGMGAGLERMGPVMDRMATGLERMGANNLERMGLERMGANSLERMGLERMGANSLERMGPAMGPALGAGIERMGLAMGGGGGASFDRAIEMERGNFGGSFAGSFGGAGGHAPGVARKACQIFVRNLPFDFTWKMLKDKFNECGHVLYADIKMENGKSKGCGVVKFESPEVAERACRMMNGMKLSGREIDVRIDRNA
UniProt P60981, sequence (P60981 whole entry): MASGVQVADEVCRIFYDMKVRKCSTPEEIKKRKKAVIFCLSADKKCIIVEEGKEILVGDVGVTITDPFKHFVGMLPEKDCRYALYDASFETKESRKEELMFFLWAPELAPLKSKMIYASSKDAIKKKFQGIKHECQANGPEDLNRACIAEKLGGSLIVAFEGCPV
UniProt Q12797, sequence (Q12797 whole entry): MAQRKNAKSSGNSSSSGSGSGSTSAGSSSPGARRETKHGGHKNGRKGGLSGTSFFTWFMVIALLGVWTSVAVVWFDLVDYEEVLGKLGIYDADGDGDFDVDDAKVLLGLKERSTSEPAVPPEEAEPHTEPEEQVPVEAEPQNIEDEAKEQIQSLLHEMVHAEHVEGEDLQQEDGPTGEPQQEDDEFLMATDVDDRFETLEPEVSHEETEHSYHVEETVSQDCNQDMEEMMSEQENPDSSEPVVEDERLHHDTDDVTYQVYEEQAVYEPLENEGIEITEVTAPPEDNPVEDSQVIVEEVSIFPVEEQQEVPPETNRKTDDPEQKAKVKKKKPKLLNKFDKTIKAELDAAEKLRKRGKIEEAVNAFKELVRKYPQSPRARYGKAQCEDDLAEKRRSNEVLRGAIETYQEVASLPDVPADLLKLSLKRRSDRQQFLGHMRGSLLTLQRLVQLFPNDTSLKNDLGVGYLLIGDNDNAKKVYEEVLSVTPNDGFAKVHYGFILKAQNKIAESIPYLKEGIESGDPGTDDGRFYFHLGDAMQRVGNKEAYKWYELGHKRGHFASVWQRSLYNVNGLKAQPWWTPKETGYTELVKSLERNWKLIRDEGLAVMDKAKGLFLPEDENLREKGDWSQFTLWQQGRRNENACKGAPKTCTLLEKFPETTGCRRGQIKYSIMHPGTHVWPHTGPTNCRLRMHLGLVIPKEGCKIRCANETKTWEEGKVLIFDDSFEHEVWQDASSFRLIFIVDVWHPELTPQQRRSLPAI

| Target | lysine labeling ratio R10:1 |
| --- | --- |
| MSN (lysine site: K388) (UniProt P26038) | 1.79 (active) |
| EGFR (lysine site: K327) (UniProt P00533) | 5.84 |
| CDH13 (lysine site: K185) (UniProt P55290) | 4.74 |
| ANXA1 (lysine site: K166) (UniProt P04083) | 1.32 (active) |
| ASPH (lysine site: K110) (UniProt Q12797) | 4.5 |
| HNRNPM (lysine site: K239) (UniProt P52272) | 1.67 (active) |
| THBS1 (lysine site: K1103) (UniProt P07996) | 0.85 (active) |
| UniProt Q16629 (lysine site: K24) | 3 |
| CDCP1 (lysine site: K396) (UniProt Q9H5V8) | 0.987 (active) |
| FLNA (lysine site: K92) (UniProt P21333) | 5.97 |
| XRCC6 (lysine site: K338) (UniProt P12956) | 1.69 (active) |
| ANP32B (lysine site: K68) (UniProt Q92688) | 1.78 (active) |
| CD55 (lysine site: K160) (UniProt P08174) | 1.09 (active) |
| RPL5 (lysine site: K178) (UniProt P46777) | 4.17 |
| MYH9 (lysine site: K1631) (UniProt P35579) | 1.9 (active) |
| SPTAN1 (lysine site: K2404) (UniProt Q13813) | 1.94 (active) |
| SDC2 (lysine site: K111) (UniProt P34741) | 1.38 (active) |
| SDC4 (lysine site: K114) (UniProt P31431) | 3.81 |
| MCAM (lysine site: K185) (UniProt P43121) | 3.4 |
| L1CAM (lysine site: K222) (UniProt P32004) | 9.33 |
| DSTN (lysine site: K92) (UniProt P60981) | 2.43 |
| UniProt P61353 (lysine site: K98) | 1.21 (active) |
| UniProt Q15149 (lysine site: K2182) | 1.67 (active) |
